# Assay outcomes: PubChem BioAssay, National Center for Advancing Translational Sciences (NCATS)
# Rows were chosen to be rich in hits. Some 0.45% of all compounds tested hit in one or more screens of this group.
# FMDV RLuc – FMDV antiviral activity by Renilla signal. FMDV replicon cells, Renilla luciferase signal. Potency, µM (series often up to 57.5 µM), inactives show at the top dose activity change, negative = inhibition, actives largely listed as inhibitors. hit rate 0.32% among 120,000; note: nearly all actives have a fitted effect of over 55% in size
# FMDV FLuc – FMDV antiviral activity by firefly signal | FMDV antiviral cell assay, firefly luciferase signal | Potency, µM (highest dose often 57.5 µM), for inactives: top-dose activity change, negative = inhibition, hits mostly inhibitors | hit rate 0.23% among 120,000 | AID 1745856; note: nearly all actives have a fitted effect of over 60% in size
# * hit, by the source's call; i = inactive; ? = inconclusive; [ ] = remark or other dose. Calls come from the whole dose curve. % is set by controls: 0 for no effect and ±100 for the full control effect; potency is the fitted concentration of half-maximal effect.
SMILES,FMDV RLuc,FMDV FLuc
COc1cc(C(=O)Nc2ccccc2-c2nc(-c3ccc(C)cc3)no2)cc(OC)c1OC,35.5µM*,-15.2%
COc1ccc(C)cc1NC(=O)Cn1c(=O)oc2cc(S(=O)(=O)N3CCCCCC3)ccc21,3.3%,-22.0%
Nc1nccnc1C(=O)NCc1ccc(CN2CCCCC2)cc1,0.0%,0.0%
COc1cccc(CN2CCC(C(O)(c3ccccc3)c3ccccc3)CC2)c1OC,16.5%[1.06 µM],?
O=[N+]([O-])c1ccc(/C=N/NC(=S)Nc2ccccc2)cc1,25.3%,0.0%
Cc1cc(C)cc(-n2ccnc2SCC(=O)Nc2cccc3ccccc23)c1,13.4%,2.4%
COC(=O)C1(NC(=O)c2cc(Cl)ccc2Cl)CCCCCC1,-5.4%,-11.2%
COc1cc(CNCC2CCNCC2)ccc1OCc1ccccc1Cl,35.5µM*,?
Cn1c(=O)c2c(nc(NCCO)n2Cc2ccc(F)cc2)n(C)c1=O,7.94µM*,10µM*
Cc1nc2nncn2c(NCc2ccc(F)cc2)c1C,8.91µM*,?
O=C(O)c1cccc(-c2noc(-c3ccccc3F)n2)c1,-6.2%,2.51µM*
CCc1c(C)nc2nncn2c1NCc1ccc(OC)cc1,-28.5%,-11.9%
CC1=C2C(=O)CC(C)CC2=Nc2ccccc2N1 (stereo unspecified),2.1%,11.0%
Cc1cccc(CN2CCCN(c3cccc(C(=O)N4CCN(c5ccccc5)CC4)c3)C2=O)c1,10µM*,?
COc1ccc(Cn2c(C(=O)O)c(CNCc3ccccc3F)c3ccc(OC)cc32)cc1,0.0%,35.5µM*
CC(C)(C)c1cc(C(C)(C)C)c2oc(=O)c(-c3nc4ccccc4[nH]3)cc2c1,-11.3%,-17.7%
CCCCOC(=O)c1ccc(NC(=O)c2ccc3c(c2)CCN3S(=O)(=O)c2ccccc2)cc1,-11.1%,-39.3%
O=C(COc1cccc(Br)c1)Nc1ccc(NC(=O)C2CC2)cc1,8.0%,13.6%
O=C(Nc1ccc(C23CC4CC(CC(C4)C2)C3)cc1)c1cccc(Cl)c1,-1.9%,0.355µM*
CC(C)c1cnc2c(c1SCC(=O)c1ccc(Cl)cc1)c(=O)n(C)c(=O)n2C,25.1µM*,28.6%
COCCN(C(=O)c1cc2c(s1)CCC(C)C2)c1c(N)n(CC(C)C)c(=O)[nH]c1=O (stereo unspecified),4.4%,17.0%
CCCn1c(SCC(=O)Nc2ccc(C)c(F)c2)nc(O)cc1=O,-8.3%,-7.5%
CCOCCCNc1ncnc2onc(C)c12,-5.3%,-5.7%
CN(C)C(=O)COc1ncnc2c(Cl)cc(Cl)cc12,-4.9%,3.8%
CC(NC(=O)CN1CCN(S(=O)(=O)c2ccc3ccccc3c2)CC1)c1cccs1 (stereo unspecified),7.5%,-6.3%
SMILES,FMDV RLuc,FMDV FLuc
COC(=O)C1(NC(=O)COc2cccc(F)c2)CCCCC1,12.0%,2.4%
COc1ccc(C(=O)/C=C/c2ccccc2OCC#N)c2ccccc12,25.1µM*,?
Cc1cc2oc(C(=O)N(Cc3ccc(F)cc3)C3CCS(=O)(=O)C3)cc(=O)c2cc1C (stereo unspecified),-0.7%,-2.2%
C/C(=C\C(=O)NCCN1CCOCC1)CCc1ccccc1,-9.8%,8.8%
Cc1ccc(NC(=O)Cn2c(=O)oc3cc(S(=O)(=O)N4CCCCC4)ccc32)c(C)c1,8.91µM*,?
O=C(c1ccc(N2CCCN(Cc3ccccc3)C2=O)cc1)N1CCN(c2ccccc2)CC1,-13.7%,?
Cc1c(C)c2ccc(OCC(=O)C(C)(C)C)c(C)c2oc1=O,29.7%,116.7%
CC(C)c1ccc(/C=C(\C#N)C(=O)NC2CC2)cc1,35.2%,0.0%
Clc1ccc(Cl)c(-c2ccc(CNCC3CCNCC3)o2)c1,28.2µM*,31.6µM*
CN(CCC#N)S(=O)(=O)c1ccc(Br)cc1,4.9%,2.1%
Nc1nccnc1C(=O)NCc1cccnc1,-15.9%[1.06 µM],-7.4%
c1ccc(CNc2nc(Nc3ccccc3)nc3ccccc23)cc1,12.6µM*,?
COc1ccc(C(=O)COC(=O)c2cc(Cl)ccc2Cl)c(OC)c1,11.3%,64.1%
CC(=O)N1CCCc2ccc(NC(=O)c3ccc(C(F)(F)F)cc3)cc21,0.7%,3.16µM*
COc1cc(/C=C2\NC(=O)NC2=O)c(Br)cc1OCC(=O)O,-8.0%,-15.3%
O=C(O)CCc1nn2c3ccccc3n(CCOc3ccccc3Cl)c2nc1=O,3.1%,11.7%
Cc1c(O)ccc2c(CN3CCN(Cc4cccc(C(F)(F)F)c4)CC3)cc(=O)oc12,-38.4%,-44.6%
COc1cc(OC)cc(-c2cc3nc(C)c(CCC(=O)Nc4ccccc4OC)c(C)n3n2)c1,-12.3%,3.16µM*
Cc1nc(/C=C/C(=O)N2CCN(c3cccc(C(F)(F)F)c3)CC2)cs1,20µM*,?
O=S(=O)(Nc1nc2ccccc2nc1Nc1ccc(F)cc1)c1ccc(F)cc1,3.55µM*,2.51µM*
O=C(NC12CC3CC(CC(C3)C1)C2)c1ccc(-c2nc3ccccc3s2)s1,20.4%,20µM*
Cc1ccc(NC(=O)c2cc(=O)c3ccc(C)cc3o2)c(C)c1,-19.3%,-10.9%
Cc1cc2oc(C(=O)Nc3ccc(OC(F)F)cc3)cc(=O)c2cc1C,10.4%,19.0%
COc1cc(OC)c(NC(=O)CSCc2cc(=O)n3ccc(C)cc3n2)cc1Cl,-13.5%,-4.2%
C=CCNc1nc2c(c(=O)n(C)c(=O)n2C)n1CCC(C)C,15.8µM*,28.2µM*
SMILES,FMDV RLuc,FMDV FLuc
C/C(=C\c1cn(C)c2ccccc12)[N+](=O)[O-],15.5%,28.1%
COc1ccc(NC(=O)C(=O)NC(C)C)cc1N1CCCCS1(=O)=O,-10.0%,-4.5%
O=C(C1CCN(S(=O)(=O)c2cccs2)CC1)N1CCN(c2cccc(Cl)c2)CC1,-0.6%,3.0%
COc1cc(CNCc2ccco2)ccc1OCc1ccccc1C,1.8%,0.0%
CN(C)CCCNC(=O)c1cc(-c2ccc(-c3ccccc3)cc2)nc2ccccc12,8.91µM*,99.3%
Cc1cc(C(O)(C(F)(F)F)C(F)(F)F)cc(C)c1OC(=O)c1ccccc1F,-30.0%,44.0%
COc1ccc(-c2cc(C(F)(F)F)nc(S(C)(=O)=O)n2)cc1,?,-32.4%
CCCCCCCCc1ccc(-c2ccc(C(=O)OC(C)C(=O)OC(C)C)cc2)cc1 (stereo unspecified),28.0%,30.9%
CCOc1cc(Br)c(/C=C2/NC(=O)NC2=O)cc1OC,?,2.82µM*
CCOC(=O)CS(=O)(=O)c1nc(-c2ccc(F)cc2)cc(C(F)(F)F)n1,28.2µM*,?
COc1ccc(C(=O)Oc2c(C)cc(C(O)(C(F)(F)F)C(F)(F)F)cc2C)cc1,8.91µM*,10µM*
COc1cc(OC)cc(-c2cc3nc(C)c(CCC(=O)NCc4ccccc4)c(C)n3n2)c1,-12.3%,?
Cc1nc(NCc2ccco2)sc1C(=O)NCCC(C)C,20.8%,0.0%
COc1ccccc1NC(=O)CSc1ccc(-c2sc(C)nc2C)nn1,20.1%,4.6%
O=c1oc2ccc(Cl)cc2cc1-c1nc(-c2ccc(F)cc2)no1,1.3%,4.1%
CC(NC(=O)c1nn(C)c(=O)c2ccccc12)c1ccccc1 (stereo unspecified),6.2%,8.0%
COc1ccc2[nH]c(C)c(CCNCc3ccc(C(F)(F)F)cc3)c2c1,4.47µM*,?
CCn1c2ccccc2c2cc(CNCC3CCNCC3)ccc21,28.2µM*,?
CCOc1ccc2c(=O)c(-c3ccc(OC)c(OC)c3)c(C)oc2c1,-28.6%,-19.9%
Cc1ccc2c(C=O)c(C)[nH]c2c1,30.3%,0.0%
Clc1ccc(-c2ccc(CNCC3CCNCC3)o2)c(Cl)c1,28.2µM*,?
CCOc1ccccc1CNCc1c(C(=O)O)n(Cc2ccccc2)c2cc(OC)ccc12,1.4%,-20.5%
Cc1cccc(NC(=O)CC2(C(=O)O)CCCCC2)c1,6.5%,5.7%
